# Assay outcomes: PubChem, National Center for Advancing Translational Sciences (NCATS)
# BAZ2B inh = inhibitors of human BAZ2B bromodomain; 4.4% of 360,000 active; AlphaScreen BAZ2B-H3K14Ac peptide displacement; Potency, µM (highest dose often 114 µM), actives largely listed as inhibitors; Q9UIF8; AID 504333; further: nearly all actives have a fitted effect of over 60% in size
#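 AlphaScreen displacement: compounds (up to 110uM) incubated 30 min at room temperature with a preformed 50 nM BAZ2B/50 nM biotinylated H3K14Ac peptide complex in PBS pH 7.4 with Tween-20. Donor and acceptor beads at 10 ug/mL final added, 20 min light-protected before reading.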
# HP1b chromo inh = HP1-beta chromodomain-methylated histone interaction inhibition; AlphaScreen HP1-beta / biotin-H3K9me3 peptide binding; Potency, µM (doses to about 114 µM), hits mostly inhibitors; P83916; 0.56% of 390,000 active; further: nearly all actives have a fitted effect of over 70% in size
# Target sequence (P83916 whole entry, looked up): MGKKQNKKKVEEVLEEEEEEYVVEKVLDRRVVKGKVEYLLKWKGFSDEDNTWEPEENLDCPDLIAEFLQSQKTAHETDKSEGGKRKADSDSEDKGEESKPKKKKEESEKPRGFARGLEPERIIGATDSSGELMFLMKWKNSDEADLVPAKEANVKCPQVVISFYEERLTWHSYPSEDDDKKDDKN
#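 HP1-beta protein (50 nM final) preincubated 30 min at room temperature with biotinylated H3(1-18)K9me3 peptide (50 nM) in PBS pH 7.4, 0.01% Tween-20, then compound added for 30 min. AlphaScreen streptavidin donor/nickel chelate acceptor beads (10 ug/mL final), 30 min dark, luminescence read.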
# JMJD2A Tudor = JMJD2A Tudor domain (human) inhibition. O75164. AlphaScreen JMJD2A-Tudor / H3K4me3 peptide binding. Potency, µM (titrated, usually from 114 µM), actives largely listed as inhibitors. 4.4% of 390,000 active. AID 504339; further: nearly all actives have a fitted effect of over 50% in size
# G9a inh = inhibitors of human histone lysine methyltransferase G9a; Q96KQ7; G9a H3K9 monomethylation, AlphaScreen, 2 h; Potency, µM (top dose mostly 102 µM), usual class: inhibitors; 8.8% of 350,000 active; AID 504332; further: nearly all actives have a fitted effect of over 75% in size
# Target sequence (Q96KQ7 913-1193 limits assumed): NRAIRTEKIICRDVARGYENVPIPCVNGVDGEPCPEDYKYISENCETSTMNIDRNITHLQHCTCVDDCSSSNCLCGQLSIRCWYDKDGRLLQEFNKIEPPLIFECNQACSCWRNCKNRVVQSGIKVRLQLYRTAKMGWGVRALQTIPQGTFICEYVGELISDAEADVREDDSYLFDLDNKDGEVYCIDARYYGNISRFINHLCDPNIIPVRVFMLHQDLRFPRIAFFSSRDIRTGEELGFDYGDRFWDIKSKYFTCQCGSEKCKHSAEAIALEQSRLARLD
#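 AlphaScreen detection with an anti-monomethyl H3K9 antibody quantified product after a 2 h room-temperature reaction containing 500 nM biotinylated H3K9 peptide, 20 µM SAM and 20 nM enzyme, which had been preincubated 15 min with compound.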
# Sfp PPTase inh = inhibitors of Bacillus subtilis Sfp phosphopantetheinyl transferase | Potency, µM, actives largely listed as inhibitors | AID 1490 | Biochemical Sfp PPTase activity, qHTS | 3.5% of 310,000 active | Q9F4F7;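 further: the enzyme is Sfp with the accession as filed and its product quenches rhodamine fluorescence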
#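 Compounds were incubated with enzyme (final 15 nM) for 15 min at room temperature before substrate addition started the reaction. Fluorescence at 525 nm excitation, 598 nm emission was recorded immediately and after 30 minutes.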
# L3MBTL1 inh = inhibitors of human L3MBTL1 | 0.66% of 230,000 active | AlphaScreen L3MBTL1–H3K9me1 peptide binding | Potency, µM (top dose mostly 57.1 µM), most hits filed as inhibitors | AID 485360; further: nearly all actives have a fitted effect of over 60% in size
#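 AlphaScreen assay: L3MBTL1 (50 nM final) was preincubated 30 min at room temperature with biotinylated H3(1-15)K9me1 peptide (75 nM final), then 30 min with library compounds; streptavidin donor and nickel chelate acceptor beads (10 ug/mL final) added, 30 min dark.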
# Hits are given with their value; . = inactive; ? = inconclusive; / = no result shown; ! = not confirmed by another sample; [ ] = remark or other dose. Most compounds without a hit are left out; they make up all but 12% or so of the library. The call rests on the fitted dose curve; in most records, active means well fitted curve in the direction sought with a large enough effect; inconclusive means small, poorly fitted or top-dose-only effect, or another doubt; inactive means no such curve, though single readings can be large; an effect the other way counts as inactive or inconclusive.
SMILES,BAZ2B inh,HP1b chromo inh,JMJD2A Tudor,G9a inh,Sfp PPTase inh,L3MBTL1 inh
Cc1cc(=O)oc2cc(NC(=O)Cc3ccccc3)ccc12,.,.,.,.,.,/
COc1cccc(NC(=O)CSc2nc(O)c(C/C=C/c3ccccc3)c(=O)[nH]2)c1,.,.,.,.,/,/
COC(=O)NNC(=S)Nc1ccc(Br)cc1,.,.,.,50.1µM,.,.
CCCOc1ccc(CN(CCO)CCO)cc1[N+](=O)[O-],.,.,.,.,.,.
CC1CCC(NS(=O)(=O)c2ccc(Cl)nc2)CC1 (stereo not given),.,.,.,50µM,/,.
C=CCNc1nc(-c2ccc3c(c2)OCCO3)cs1,/,.,?,/,/,/
COc1ccc(C(=O)Nc2ccc(NC(=O)c3cccc(OC)c3)cn2)cc1,.,.,.,.,.,/
CCC1CCCCN1CCCNC(=O)CC1Oc2ccc(C)cc2NC1=O (stereo not given),.,.,.,31.6µM,.,.
CC(C)C[C@@H](CC(=O)N[C@@H](CCCN)CC(=O)N[C@@H]1CCNC[C@H]1C(=O)N[C@H](CC(=O)N[C@@H](CCC(=O)O)CC(=O)O)Cc1c[nH]c2ccccc12)NC(=O)[C@@H]1CCCC[C@H]1N,/,/,/,/,.,/
Nc1nc2nc[nH]c2c(=O)[nH]1,.,.,.,.,/,.
CCNC(=S)N1CCN(Cc2ccc3c(c2)OCO3)CC1,.,.,.,.,.,.
COc1cc(-c2nc3ccccn3c2N)ccc1O,.,.,.,50µM,.,.
CCN(CC)C(=O)c1cc([N+](=O)[O-])cc2c1-c1ccc([N+](=O)[O-])cc1C2=C(C#N)C#N,?,.,?,50µM,71µM,.
N#Cc1ccc(Oc2nc(C#N)cc(-c3ccccc3)n2)cc1,.,.,.,.,40µM,.
O=C(CCn1c(=O)oc2ccccc21)NCCCN1CCN(c2ccc(F)cc2)CC1,?,.,.,2.5µM,.,.
O=C(CN1C(=O)COc2ccc(S(=O)(=O)N3CCCCC3)cc21)NCCc1ccc(Cl)cc1,?,.,.,.,/,/
COC1OC(CO)C(OC2OC(C(=O)O)C(OC3OC(COS(=O)(=O)O)C(OC4OC(C(=O)O)C(OC5OC(CO)C(OC6OC(C(=O)O)C(OC7OC(COS(=O)(=O)O)C(OC8OC(C(=O)O)=C[C@H](O)C8OS(=O)(=O)O)C(O)C7NC(C)=O)[C@@H](O)C6O)C(O)C5NC(C)=O)[C@@H](O)C4O)C(O)C3NC(C)=O)[C@@H](O)C2O)C(O)C1NC(C)=O (stereo not given in full),/,/,/,?,.,/
Cn1c(=O)c2cn(Cc3ccc(Cl)cc3)cc2n(C)c1=O,.,.,.,16µM,.,.[11.4 µM]
CC(C)CCCC(C)C1CCC2C3=CC[C@@H]4CC(O)CC[C@@]4(C)C3CC[C@]21C (stereo not given in full),/,/,/,/,.,/
C=C(C)C(=O)Nc1cccc(C2=NOC3(C2)C[C@@H](C(N)=O)N(C(=O)/C(C)=C/C)C3)c1 (stereo not given in full),1.8µM,3.5µM,3.2µM,?,.,/
N=C1C=CC=C2C1=NC1(CCCCC1)N2O,45µM,?,?,?,8.9µM,.
COc1cc(C(=O)NCC(c2cccs2)S(=O)(=O)c2cccs2)cc(OC)c1OC (stereo not given),.,.,.,.,/,/
CCOC(=O)c1ccc(N2C(=O)C=CC2=O)cc1,?,20µM,22.4µM,?,3.55µM,/
CN1CCN(C(=S)NC(=O)/C=C/c2ccccc2)CC1,.,.,.,50.1µM,.,/
C=CC[C@H](CC(=O)N(CCO)Cc1ccccc1)C(=O)NCCOC(=O)[C@@H](CC=C)CC(=O)OC(C)(C)C,/,.,.,/,/,.
SMILES,BAZ2B inh,HP1b chromo inh,JMJD2A Tudor,G9a inh,Sfp PPTase inh,L3MBTL1 inh
CC(C)C[C@@H](CN)NC(=O)c1nc[nH]c1C(=O)N[C@@H](CC(=O)O)C(=O)CNC[C@H](C)NC(=O)c1nc[nH]c1C(=O)N[C@@H](CC(=O)O)C(=O)O,/,.,89µM,/,/,/
c1nc(SSc2ncnc3nc[nH]c23)c2[nH]cnc2n1,/,?,0.794µM,/,/,/
O=C(CCc1ccc(S(=O)(=O)N2CCOCC2)cc1)Nc1c(F)cccc1F,/,.,.,/,/,.
Cc1nc2ccc(NS(=O)(=O)c3c(C)c(C)cc(C)c3C)cc2s1,?,.,.[11.4 µM],14.1µM,.,/
CC[C@H](C)[C@@H]1NC(=O)c2cc([N+](=O)[O-])cc(F)c2OCC[C@@H](C(N)=O)NC(=O)[C@H](CCCCN)NC1=O,.,.,.,?,.,.
Cc1ccccc1CNS(=O)(=O)c1c(C)[nH]c(C)c1C(=O)N1CCCCC1,.,.,?,.,.,/
CCNc1ncc2nc(CCc3ccccc3)c(=O)n(C[C@H]3CCCO3)c2n1,/,/,/,.[0.501 µM],.,/
COc1cc(C2C(C(=O)c3ccc(C)o3)=C(O)C(=O)N2c2cc(C)on2)ccc1O (stereo not given),?,.,?,44.7µM,.,.
CCN1CCN(c2ccc(S(=O)(=O)N3CCOCC3)cc2NC(=O)c2cc(Cl)nc3ccccc23)CC1,.,.,.,45µM,/,.
Cc1[nH]c2ccccc2c1C1N2CC3(C)CN1CC(C)(C2)C3=O (stereo not given),.,.,.,.,/,/
COc1ccc2c(c1)c1nnc(SC(C)C)nc1n2C,/,.,.,/,/,/
COc1ccc(NC2CCCN(C(=O)CSc3ccccc3)C2)cc1 (stereo not given),?,.,?,35.5µM,.,/
COC(=O)c1ccc(NC(=O)c2cc(-c3ccccn3)nc3ccccc23)cc1,.,.,.,.[12.7 µM],.,.
COc1ccccc1NC(=O)COC(=O)/C=C/c1ccc2c(c1)OCO2,.,.,.,.,79µM,/
COc1ccc(Cl)cc1NC(=O)c1c(C(=O)Nc2cccc(C)c2C)sc2nc(C)cc(=O)n12,.,.,.,11.2µM,/,/
C/C(=N\N1CCN(Cc2ccccc2Cl)CC1)c1ccc(F)cc1,.,.,.,/,.,.
Cc1nc2sccn2c(=O)c1CCN1CCC(=C(c2ccc(F)cc2)c2ccc(F)cc2)CC1,?,.,?,.,56µM!,.
CCC1(c2ccccc2)NC(=O)N(CC(=O)Nc2ccccc2C(=O)N2CCCCC2)C1=O (stereo not given),.,.,.,.[0.501 µM],/,.
CCOc1ccc(NC(=O)COC(=O)CCN2C(=O)C3CC=CCC3C2=O)cc1OCC (stereo not given),?,.,?,4µM,/,.
NC(=O)c1ccc(NC(=O)CCc2nc3ccccc3s2)cc1,?,.,.,35µM,.,.
CCC(CC)c1nnc(NC(=O)CS(=O)(=O)Cc2ccccc2)s1,/,.,.,/,/,/
Cc1ccc2cc(CN(CC3CCCO3)C(=S)NCc3ccco3)c(=O)[nH]c2c1 (stereo not given),.,?,.,?,45µM,.
O=C(Cn1nc(C(F)(F)F)c2c1CCC2)Nc1ccc(Cl)cc1,.,.,.,.,/,/
O=C(O)c1ccc(N=NN2CCCC2)cc1,.,.,.,35µM,.,/
COc1cc(/C=C/c2sc3ccccc3[n+]2CCCS(=O)(=O)[O-])ccc1O,45µM,32µM,.,11µM,6.3µM,28µM
SMILES,BAZ2B inh,HP1b chromo inh,JMJD2A Tudor,G9a inh,Sfp PPTase inh,L3MBTL1 inh
CCC1CCc2c(sc(NC(=O)c3ccco3)c2C(N)=O)C1 (stereo not given),.,.,?,.,.,.
O=C(NCCCc1cnc[nH]1)NCCCN(Cc1ccc(Cl)c(Cl)c1)c1ccc(Br)cn1,/,/,50µM,/,/,/
Cc1ccc(OCC(=O)Nc2nnc(S(=O)(=O)N3CCC(C)CC3)s2)cc1,?,.,?,50.1µM,.,/
Cc1csc(NC(=O)CSc2nc3ccccc3c3c2CCCC3)n1,.,.,.,28µM,.,.
Cc1cc(C)c(C)c(OCCN2CCOCC2)c1,.,.,.,79µM,.,/
Cc1cccc(C)c1N1CCN(C(=O)Cn2cncn2)CC1,.,.,?,18µM,.,.
O=C(NCCN1CCCC1)c1ccc(Br)cc1,.,.,.,.[0.501 µM],.,.[2.29 µM]
